Sampled rows, rich in hits. Any-hit rate of the full collection: about 7.3%.
SMN2 splice up: increases expression of the SMN2 splice variant; HEK293 SMN2-luciferase splicing reporter, luminescence, 30-36 h; Potency, µM (doses to about 46.1 µM), without a hit: top-dose activity change, positive = activation, hits mostly activators; 210,000 tested, 2.8% active; also: % of control where 0% means no effect; nearly all actives have a fitted effect of over 55% in size
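HEK293 cells carry an SMN2 minigene-luciferase reporter in which exon 7 inclusion puts luciferase in frame. Cells were seeded at 2000 cells/well, attached for 10-12 hours, then exposed to compounds for 30-36 hours at 37C before ONE-Glo luminescence.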
ELG1 genotoxic: induces genotoxicity in HEK293T cells with luciferase-tagged ELG1; HEK293T ELG1-luciferase reporter, luminescence, 16 h; Potency, µM (doses to about 46 µM), inactives show top-dose activity change, positive = activation, hits mostly activators; 330,000 tested, 1.3% active; also: % of control where 0% means no effect; nearly all actives have a fitted effect of over 60% in size
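16 hr compound incubation (37 °C, 5% CO2) of HEK293T cells carrying luciferase-tagged ELG1; luciferase then measured by ONE-Glo luminescence after 30 min at RT.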
KinaseGlo FLuc: counter-screen: inhibitors of Kinase-Glo firefly luciferase; AID 1379; Potency, µM (series often up to 38.3 µM), without a hit: at the top dose activity change, negative = inhibition, most hits filed as inhibitors; Kinase-Glo luciferase, ATP luminescence, 8 min; 200,000 tested, 0.28% active; also: % is scaled to controls: 0 for no effect and ±100 for the full control effect; nearly all actives have a fitted effect of over 60% in size
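Light output from Kinase-Glo luciferase with luciferin and 10 uM ATP in 50 mM imidazole pH 7.2, KCl, MgCl2, Tween 20, BSA; compound pin-delivered, 8-min ambient incubation, then luminescence read.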
FLuc modulator: counter-screen for miR-21 project: firefly luciferase inhibitors or activators | purified FLuc, Km substrates, luminescence inhibition | Potency, µM (doses to about 57.5 µM), for inactives: at the highest dose activity change, negative = inhibition, actives largely listed as inhibitors | 360,000 tested, 6.9% active | AID 588342;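 also: plate controls were vehicle for no effect and reference inhibitor for full effect; nearly all actives have a fitted effect of over 55% in size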
Target sequence (P08659 whole entry, looked up): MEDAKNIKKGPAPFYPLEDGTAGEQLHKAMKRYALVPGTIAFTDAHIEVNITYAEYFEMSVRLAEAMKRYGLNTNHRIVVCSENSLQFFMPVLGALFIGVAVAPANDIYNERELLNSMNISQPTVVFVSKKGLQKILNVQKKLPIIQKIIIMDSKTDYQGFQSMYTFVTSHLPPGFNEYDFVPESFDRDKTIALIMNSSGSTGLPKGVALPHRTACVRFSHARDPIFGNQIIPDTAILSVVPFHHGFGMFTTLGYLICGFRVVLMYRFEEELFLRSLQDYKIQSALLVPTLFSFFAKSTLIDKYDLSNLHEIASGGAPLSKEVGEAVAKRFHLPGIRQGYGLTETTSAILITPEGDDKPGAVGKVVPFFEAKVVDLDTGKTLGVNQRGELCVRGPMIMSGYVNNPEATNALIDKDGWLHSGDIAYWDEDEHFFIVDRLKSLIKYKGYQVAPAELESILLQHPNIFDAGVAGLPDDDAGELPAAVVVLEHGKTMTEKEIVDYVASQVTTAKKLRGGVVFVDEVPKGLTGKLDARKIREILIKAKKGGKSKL
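Biochemical qHTS of compounds, final roughly 60 µM downward over six points, against 10 nM purified firefly luciferase using Km concentrations of substrates (10 uM D-luciferin, 10 uM ATP) in Tris acetate pH 7.5 buffer; luminescence output.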
Rab9 prom act: Rab9 promoter activation | 320,000 tested, 2.8% active | Potency, µM (doses to about 9.22 µM), for inactives: at the highest dose activation, negative = inhibition, hits mostly activators | AID 485297 | Huh7 Rab9 promoter-luciferase reporter, luminescence, 24 h; also: % of control where 0% means no effect; nearly all actives have a fitted effect of over 60% in size
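Cell-based reporter: Huh7 stable for Rab9 promoter-driven luciferase, plated in reduced-serum medium with 10% FBS at 1500 cells/well, compound-treated 24 h at 37 °C, luminescence read after 10 min reagent.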
NPC1 promoter act: activates the NPC1 promoter; Potency, µM (titrated, usually from 9.22 µM), without a hit: top-dose activation, actives largely listed as activators; 320,000 tested, 2.4% active; AID 485313; Huh7 NPC1 promoter luciferase reporter, 24 h; also: % of control where 0% means no effect; nearly all actives have a fitted effect of over 60% in size
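Stable NPC1-promoter luciferase Huh7 line; cpd (DMSO) 24 h, 37 °C, 5% CO2; Amplite luciferase reagent 10 min RT; luminescence readout. qHTS format.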
An asterisk follows results filed as active; ? = inconclusive; nt = no result given; [ ] = another dose, or the depositor's remark. Calls follow the shape of the dose curve; as a rule, active = well fitted curve in the direction sought with a large enough effect; inconclusive = small, poorly fitted or top-dose-only effect, or another doubt; inactive = no such curve, though single readings can be large; an effect the other way counts as inactive or inconclusive. Potency is read from the fitted curve at half-maximal effect.

SMILES | SMN2 splice up | ELG1 genotoxic | KinaseGlo FLuc | FLuc modulator | Rab9 prom act | NPC1 promoter act
O=C(NC1CCN(Cc2ccccc2)CC1)c1ccc2c(c1)OCCCO2 | nt | 0% | nt | -9% | 3% | -2%
COc1cc2sc(NC(=O)c3ccco3)nc2cc1Cl | nt | 2.3µM* | nt | ? | 0.56µM* | 0.71µM*
CCOc1ccc(C(=O)Nc2cccc(C(=O)O)c2)cc1Cl | 0.56µM* | -10% | -6% | 0.24µM* | ? | ?
CCCn1c(C)nc2c(NC3CCN(Cc4ccccc4)C3)nc(C)nc21 (centres undefined) | -16% | nt | -2% | nt | nt | nt
N/C(=N\OC(=O)C1CCCCC1)c1ccncc1 | nt | 10% | -1% | ? | -3% | 3%
COc1ccc(OCCSc2nc(N)cc(N)n2)cc1 | -7% | 0.73µM* | -8% | 21µM* | 4µM* | 4µM*
O=C(Nc1ccc(C(F)(F)F)cc1)c1ccccc1Br | ? | 9% | 1% | ? | 28% | 22%
Clc1ccc(NCc2nc3ccccc3n2CCOc2ccccc2)cc1 | -30% | nt | nt | ? | nt | nt
COCCCNC(=O)c1ccc(Cn2c(SCc3ccc(F)cc3)nc3cccnc32)cc1 | nt | nt | nt | 3.4µM* | nt | nt
CCC(=O)Oc1ccc(C(=O)Nc2cccc(NC(=O)c3ccco3)c2)cc1 | nt | -9% | nt | ? | -2% | 0%
Nc1ccc[n+](CC(=O)c2ccccc2)c1 | nt | 0% | nt | 5% | 4% | -3%
Cc1oc2ccc(O)c(CN3CCN(C)CC3)c2c1C(=O)Nc1cccc(Cl)c1C | 3% | nt | nt | 2% | nt | nt
O=C(O/N=C1\CCS(=O)(=O)c2sccc21)c1ccccc1 | -11% | 2% | -28% | 2.7µM* | 0% | -6%
CS(=O)(=O)c1ccc2nc(NC(=O)C3CCCO3)sc2c1 (centres undefined) | nt | 3% | 0% | -2% | 1% | -1%
COc1ccc(OC)c(CNS(=O)(=O)c2ccc3c(c2)CCCN3C(C)=O)c1 | nt | nt | nt | -6% | nt | nt
CCCCC(CC)COCCCN (centres undefined) | 1% | nt | nt | nt | nt | nt
O=C1C2=C(Nc3ccccc3SC2c2ccccc2C(F)(F)F)c2ccccc21 (centres undefined) | -22% | nt | nt | -1% | nt | nt
Cc1ccc(Oc2nc3ccccn3c(=O)c2/C=C(\C#N)c2nc3ccccc3s2)c(C)c1 | 20% | nt | nt | ? | nt | nt
CCc1cccc(C)c1NC(=O)CSc1nc2ccccc2nc1Cc1ccccc1 | nt | nt | nt | -2% | nt | nt
CC(=O)N1c2ccccc2CC1C(=O)N1CCN(c2cccc(C)c2C)CC1 (centres undefined) | nt | nt | nt | 4% | nt | nt
CC(=O)Nc1cccc(OCc2cnc(Cl)s2)c1 | 19% | 13% | 5% | -20% | 6% | -2%
COc1ccc(Cn2c(-c3ccc(Br)cc3)c[n+]3ccccc23)cc1 | 11µM* | 17% | -7% | 11µM* | 9% | 1%
O=C(Cn1nc2c(cc1=O)CCCC2)NCc1ccccc1 | nt | nt | nt | 2% | nt | nt
CSc1ccc(CNC(=O)Cc2ccc(NC(=O)C3=C(C)OCCS3)cc2)cc1 | nt | 13µM* | nt | 1.3µM* | ? | -1%
O=C(O)c1cccc(COc2ccc(CO)cc2Cl)c1 | 0.04µM* | ? | -16% | 0.021µM* | 1.3µM* | 1.3µM*
SMILES | SMN2 splice up | ELG1 genotoxic | KinaseGlo FLuc | FLuc modulator | Rab9 prom act | NPC1 promoter act
Cc1ccc2c(c1)N(C(=O)N1CCC(C(=O)Nc3cccc(F)c3)CC1)CCO2 | nt | nt | nt | -3% | nt | nt
CCN(C(=O)CCN1C(=O)/C(=C/c2ccccc2)SC1=S)C1CCS(=O)(=O)C1 (centres undefined) | nt | -8% | nt | 24µM* | -22% | -18%
Cc1ccc(O)c(C(=O)/C=C/c2ccc3c(c2)OCCO3)c1 | 6% | 0% | -12% | 24µM* | ? | 8%
O=C(c1ccc(NC(=O)C2(c3ccccc3)CCCC2)cc1)N1CCOCC1 | nt | -5% | nt | -3% | -1% | -1%
Cc1cc(=O)[nH]c2nnc(SCC(=O)Nc3cc(C(F)(F)F)ccc3Cl)n12 | nt | nt | nt | 3% | nt | nt
BrCCOCCOc1ccc2ccccc2c1 | ? | ? | 0% | 15µM* | ? | ?
CC(C)(C)c1ccc(-c2noc(CCC(=O)Nc3cccnc3)n2)cc1 | nt | ? | nt | 1.7µM* | -37% | -39%
O=C(Nc1cccc2ccccc12)c1ccccc1Cl | nt | 1% | nt | -12% | 6% | 0%
COc1ccc(C(=O)Nc2ccc3ccccc3n2)c(OC)c1OC | nt | 0.33µM* | nt | 0.21µM* | ? | ?
CCCCC(=O)Nc1cnc(NC(=O)c2cccs2)cc1C | nt | ? | nt | 19µM* | 2µM* | 3.2µM*
CN(C)c1ccc(/C=C(\NC(=O)c2ccccc2)C(=O)NCc2cccnc2)cc1 | nt | -2% | nt | 11µM* | -3% | 0%
O=C(COC(=O)c1cccnc1SCC(=O)NCc1ccccc1)NCc1ccccc1 | 25% | 4% | -5% | 2.7µM* | 11% | 1%
CC(C)(C)c1ccc(-c2nc(NCc3cccnc3)c3ccccc3n2)cc1 | 25µM* | ? | 1% | 3.4µM* | 21% | ?
O=C(/C=C/c1ccccc1)Nc1cc(C(=O)O)cc(C(=O)O)c1 | -2% | 1% | 2% | -19% | 0% | 1%
Cc1cc(O)cc(O)c1C(=O)OC1(C)C(=O)C=C2C=C(/C=C/C(=O)O)OC=C2C1=O (centres undefined) | 15% | nt | 0% | nt | nt | nt
COc1ccc(C2C=C(c3ccccc3)Nc3nc(NS(=O)(=O)c4ccccc4)nn32)cc1 (centres undefined) | nt | nt | nt | -14% | nt | nt
CCCNC(=O)c1cc(-c2ccc3c(c2)OCO3)on1 | nt | ? | nt | 3.8µM* | 0.56µM* | 0.63µM*
CCOC(=O)c1c(C)[nH]c(C(=O)O)c1C | 8% | 2% | 6% | 3% | 2% | 1%
O=C(N/N=C/c1ccc(Cl)cc1)c1ccc2c(c1)OCO2 | nt | ? | nt | 3.4µM* | 26% | 8%
O=C(CSc1ncnc2ccccc12)N1CCCC1 | 6% | ? | -5% | ? | 28% | 16%
CCOc1cccc(/C=C/c2ccc3cccc(O)c3n2)c1O | nt | 23µM* | nt | 5.4µM* | ? | ?
CCOCC(=O)Nc1ccc(Br)c(C)c1 | 6% | ? | 1% | ? | ? | 16%
Brc1ccsc1-c1csc(-c2ccncc2)n1 | nt | ? | nt | ? | 28% | 25%
C(=Nc1ccc(Nc2ccccc2)cc1)c1ccc2ccccc2c1 | 22% | -1% | -1% | ? | -2% | -12%
COCCN(C(=O)c1ccccc1F)c1nc(-c2ccc(OC)cc2)cs1 | nt | 10% | nt | ? | 22% | ?
C/C(=N\NC(=O)OC(C)(C)C)c1ccccc1Br | 12% | ? | -28% | 21µM* | ? | ?
O=c1c(CCc2ccccc2)nc2cnc(Nc3ccccc3)nc2n1Cc1cccs1 | 3% | nt | 0% | nt | nt | nt
